Residue numbers refer to the chain shown, from its start.
What was measured:
Experiment in all cases: PBM; 200 nM protein, PBS
Conditions in all cases: dsDNA, one strand shown
NKX2-5 [1] = target: NKX2-5 (Homo sapiens, UniProt P52952 125-210, R139K)
HOXA7 [2] = target: HOXA7 (Homo sapiens, UniProt P31268 116-202)
HOXA7 [3] = target: HOXA7 (Homo sapiens, UniProt P31268 116-202, W177C)
NKX2-5 [4] = target: NKX2-5 (Homo sapiens, UniProt P52952 125-210)
HOXA4 [5] = target: HOXA4 (Homo sapiens, UniProt Q00056 201-287, W262R)
Chain of HOXA4 (Homo sapiens, UniProt Q00056 201-287, W262R) (Q00056 201-287 W262R): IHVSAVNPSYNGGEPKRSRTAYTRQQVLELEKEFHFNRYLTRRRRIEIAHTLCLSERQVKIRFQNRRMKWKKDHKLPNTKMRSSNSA

HOXA4 [6] = target: HOXA4 (Homo sapiens, UniProt Q00056 201-287, R217L)
Chain of HOXA4 (Homo sapiens, UniProt Q00056 201-287, R217L) (Q00056 201-287 R217L): as the sequence (Q00056 201-287 W262R) above, with R17L, R62W counted along it

ALX1 [7] = target: ALX1 (Homo sapiens, UniProt Q15699 118-204, L144V)
Chain of ALX1 (Homo sapiens, UniProt Q15699 118-204, L144V) (Q15699 118-204 L144V): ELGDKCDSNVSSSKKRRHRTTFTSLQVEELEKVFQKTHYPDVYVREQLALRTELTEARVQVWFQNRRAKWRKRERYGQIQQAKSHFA

ALX1 [8] = target: ALX1 (Homo sapiens, UniProt Q15699 118-204, L144R)
Chain of ALX1 (Homo sapiens, UniProt Q15699 118-204, L144R) (Q15699 118-204 L144R): as the sequence (Q15699 118-204 L144V) above, with V27R counted along it

HOXA4 [9] = target: HOXA4 (Homo sapiens, UniProt Q00056 201-287)
Chain of HOXA4 (Homo sapiens, UniProt Q00056 201-287) (Q00056 201-287): as the sequence (Q00056 201-287 W262R) above, with R62W counted along it

ALX1 [10] = target: ALX1 (Homo sapiens, UniProt Q15699 118-204)
Chain of ALX1 (Homo sapiens, UniProt Q15699 118-204) (Q15699 118-204): as the sequence (Q15699 118-204 L144V) above, with V27L counted along it

HOXA4 [11] = target: HOXA4 (Homo sapiens, UniProt Q00056 201-287, W262F)
Chain of HOXA4 (Homo sapiens, UniProt Q00056 201-287, W262F) (Q00056 201-287 W262F): as the sequence (Q00056 201-287 W262R) above, with R62F counted along it

NKX2-4 [12] = target: T1, NKX2-4 (Homo sapiens, UniProt Q9H2Z4 175-261, T231S)
T1 sequence: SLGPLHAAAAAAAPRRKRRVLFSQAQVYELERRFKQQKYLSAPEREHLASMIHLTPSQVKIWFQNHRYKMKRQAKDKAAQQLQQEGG

NKX2-6 [13] = target: T2, NKX2-6 (Homo sapiens, UniProt A6NCS4 118-204, R150C)
T2 sequence: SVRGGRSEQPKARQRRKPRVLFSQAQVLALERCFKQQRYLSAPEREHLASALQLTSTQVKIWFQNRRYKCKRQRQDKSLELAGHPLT

NKX2-6 [14] = target: T3, NKX2-6 (Homo sapiens, UniProt A6NCS4 118-204)
T3 sequence: T2 sequence with C33R

NKX2-6 [15] = target: T4, NKX2-6 (Homo sapiens, UniProt A6NCS4 118-204, F151L)
T4 sequence: T2 sequence with C33R, F34L

NKX3-2 [16] = target: NKX3-2 (Homo sapiens, UniProt P78367 192-278, P234S)
Chain of NKX3-2 (Homo sapiens, UniProt P78367 192-278, P234S) (P78367 192-278 P234S): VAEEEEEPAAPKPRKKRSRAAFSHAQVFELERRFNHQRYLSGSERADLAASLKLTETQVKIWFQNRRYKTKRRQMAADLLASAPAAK

NKX3-2 [17] = target: NKX3-2 (Homo sapiens, UniProt P78367 192-278)
Chain of NKX3-2 (Homo sapiens, UniProt P78367 192-278) (P78367 192-278): as the sequence (P78367 192-278 P234S) above, with S43P counted along it

PRRX1 [18] = target: PRRX1 (Homo sapiens, UniProt P54821 80-166, F113S)
Chain of PRRX1 (Homo sapiens, UniProt P54821 80-166, F113S) (P54821 80-166 F113S): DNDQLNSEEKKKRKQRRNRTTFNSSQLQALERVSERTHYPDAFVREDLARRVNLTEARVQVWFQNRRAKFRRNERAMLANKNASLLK

PRRX1 [19] = target: PRRX1 (Homo sapiens, UniProt P54821 80-166)
Chain of PRRX1 (Homo sapiens, UniProt P54821 80-166) (P54821 80-166): as the sequence (P54821 80-166 F113S) above, with S34F counted along it

HOXB6 [20] = target: HOXB6 (Homo sapiens, UniProt P17509 132-218, K202E)
Chain of HOXB6 (Homo sapiens, UniProt P17509 132-218, K202E) (P17509 132-218 K202E): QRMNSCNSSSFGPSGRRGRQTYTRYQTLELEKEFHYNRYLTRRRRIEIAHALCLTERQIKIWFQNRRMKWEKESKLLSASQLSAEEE

HOXB6 [21] = target: HOXB6 (Homo sapiens, UniProt P17509 132-218)
Chain of HOXB6 (Homo sapiens, UniProt P17509 132-218) (P17509 132-218): as the sequence (P17509 132-218 K202E) above, with E71K counted along it

HOXC10 [22] = target: HOXC10 (Homo sapiens, UniProt Q9NYD6 254-340)
Chain of HOXC10 (Homo sapiens, UniProt Q9NYD6 254-340) (Q9NYD6 254-340): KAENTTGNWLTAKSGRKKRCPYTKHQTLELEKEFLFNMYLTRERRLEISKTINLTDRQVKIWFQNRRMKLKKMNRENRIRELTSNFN

HOXC10 [23] = target: HOXC10 (Homo sapiens, UniProt Q9NYD6 254-340, K271E)
Chain of HOXC10 (Homo sapiens, UniProt Q9NYD6 254-340, K271E) (Q9NYD6 254-340 K271E): as the sequence (Q9NYD6 254-340) above, with K18E counted along it

HOXA2 [24] = target: HOXA2 (Homo sapiens, UniProt O43364 129-215, R185T)
Chain of HOXA2 (Homo sapiens, UniProt O43364 129-215, R185T) (O43364 129-215 R185T): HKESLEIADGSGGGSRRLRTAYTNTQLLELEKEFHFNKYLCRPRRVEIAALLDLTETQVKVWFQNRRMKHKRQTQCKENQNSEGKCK

HOXA2 [25] = target: HOXA2 (Homo sapiens, UniProt O43364 129-215, R185K)
Chain of HOXA2 (Homo sapiens, UniProt O43364 129-215, R185K) (O43364 129-215 R185K): as the sequence (O43364 129-215 R185T) above, with T57K counted along it

HOXA2 [26] = target: HOXA2 (Homo sapiens, UniProt O43364 129-215, Y150S)
Chain of HOXA2 (Homo sapiens, UniProt O43364 129-215, Y150S) (O43364 129-215 Y150S): as the sequence (O43364 129-215 R185T) above, with Y22S, T57R counted along it

HOXA2 [27] = target: HOXA2 (Homo sapiens, UniProt O43364 129-215)
Chain of HOXA2 (Homo sapiens, UniProt O43364 129-215) (O43364 129-215): as the sequence (O43364 129-215 R185T) above, with T57R counted along it

NKX2-4 [28] = target: T5, NKX2-4 (Homo sapiens, UniProt Q9H2Z4 175-261, R246Q)
T5 sequence: T1 sequence with S57T, R72Q

ALX4 [29] = target: ALX4 (Homo sapiens, UniProt Q9H161 200-286)
Chain of ALX4 (Homo sapiens, UniProt Q9H161 200-286) (Q9H161 200-286): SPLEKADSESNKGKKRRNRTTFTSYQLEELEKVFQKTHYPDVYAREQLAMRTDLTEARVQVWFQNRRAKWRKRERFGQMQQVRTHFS

ALX4 [30] = target: ALX4 (Homo sapiens, UniProt Q9H161 200-286, Q225E)
Chain of ALX4 (Homo sapiens, UniProt Q9H161 200-286, Q225E) (Q9H161 200-286 Q225E): as the sequence (Q9H161 200-286) above, with Q26E counted along it

HOXD13 [31] = target: HOXD13 (Homo sapiens, UniProt P35453 263-343, T313R)
Chain of HOXD13 (Homo sapiens, UniProt P35453 263-343, T313R) (P35453 263-343 T313R): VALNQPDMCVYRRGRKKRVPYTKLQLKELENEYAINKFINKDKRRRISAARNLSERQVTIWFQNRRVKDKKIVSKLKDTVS

HOXD13 [32] = target: HOXD13 (Homo sapiens, UniProt P35453 263-343)
Chain of HOXD13 (Homo sapiens, UniProt P35453 263-343) (P35453 263-343): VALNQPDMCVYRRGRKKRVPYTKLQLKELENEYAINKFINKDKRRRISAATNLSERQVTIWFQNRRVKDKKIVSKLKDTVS

HOXD13 [33] = target: HOXD13 (Homo sapiens, UniProt P35453 263-343, T313A)
Chain of HOXD13 (Homo sapiens, UniProt P35453 263-343, T313A) (P35453 263-343 T313A): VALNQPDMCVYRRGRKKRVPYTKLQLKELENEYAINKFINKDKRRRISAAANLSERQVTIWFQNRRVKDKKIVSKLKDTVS

Chain of NKX2-5 (Homo sapiens, UniProt P52952 125-210, R139K) (P52952 125-210 R139K): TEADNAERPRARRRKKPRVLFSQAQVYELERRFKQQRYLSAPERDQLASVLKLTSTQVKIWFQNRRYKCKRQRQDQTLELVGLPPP
Chain of NKX2-5 (Homo sapiens, UniProt P52952 125-210) (P52952 125-210): as the sequence (P52952 125-210 R139K) above, with K15R counted along it
Chain of HOXA7 (Homo sapiens, UniProt P31268 116-202) (P31268 116-202): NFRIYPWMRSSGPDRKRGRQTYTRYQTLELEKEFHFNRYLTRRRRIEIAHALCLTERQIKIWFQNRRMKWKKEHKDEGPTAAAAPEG
Chain of HOXA7 (Homo sapiens, UniProt P31268 116-202, W177C) (P31268 116-202 W177C): as the sequence (P31268 116-202) above, with W62C counted along it

AGGCCAGC
binding signal (NKX2-5 [1]): 8.71 upbm affinity estimate (log intensity, higher = more binding, comparable within an allelic series)
binding signal (HOXA7 [2]): 8.41 upbm affinity estimate (log intensity, higher = more binding, comparable within an allelic series)
binding signal (HOXA7 [3]): 8.42 upbm affinity estimate (log intensity, higher = more binding, comparable within an allelic series)
binding signal (NKX2-5 [4]): 8.67 upbm affinity estimate (log intensity, higher = more binding, comparable within an allelic series)

CCCAACGG
binding signal (NKX2-5 [1]): 8.75 upbm affinity estimate (log intensity, higher = more binding, comparable within an allelic series)
binding signal (HOXA4 [5]): 9.93 upbm affinity estimate (log intensity, higher = more binding, comparable within an allelic series)
binding signal (HOXA4 [6]): 9.99 upbm affinity estimate (log intensity, higher = more binding, comparable within an allelic series)
binding signal (ALX1 [7]): 6.54 upbm affinity estimate (log intensity, higher = more binding, comparable within an allelic series)
binding signal (ALX1 [8]): 6.52 upbm affinity estimate (log intensity, higher = more binding, comparable within an allelic series)
binding signal (HOXA4 [9]): 9.83 upbm affinity estimate (log intensity, higher = more binding, comparable within an allelic series)
binding signal (ALX1 [10]): 6.46 upbm affinity estimate (log intensity, higher = more binding, comparable within an allelic series)
binding signal (HOXA4 [11]): 10 upbm affinity estimate (log intensity, higher = more binding, comparable within an allelic series)
binding signal (NKX2-5 [4]): 8.76 upbm affinity estimate (log intensity, higher = more binding, comparable within an allelic series)

TAAGTACA
binding signal (NKX2-5 [1]): 12.4 upbm affinity estimate (log intensity, higher = more binding, comparable within an allelic series)
binding signal (NKX2-4 [12]): 12.8 upbm affinity estimate (log intensity, higher = more binding, comparable within an allelic series)
binding signal (NKX2-6 [13]): 11.9 upbm affinity estimate (log intensity, higher = more binding, comparable within an allelic series)
binding signal (NKX2-6 [14]): 13.3 upbm affinity estimate (log intensity, higher = more binding, comparable within an allelic series)
binding signal (NKX2-6 [15]): 10.5 upbm affinity estimate (log intensity, higher = more binding, comparable within an allelic series)
binding signal (NKX3-2 [16]): 12.6 upbm affinity estimate (log intensity, higher = more binding, comparable within an allelic series)
binding signal (NKX2-5 [4]): 12.4 upbm affinity estimate (log intensity, higher = more binding, comparable within an allelic series)
binding signal (NKX3-2 [17]): 12.6 upbm affinity estimate (log intensity, higher = more binding, comparable within an allelic series)

CGCCTACC
binding signal (NKX2-5 [1]): 8.86 upbm affinity estimate (log intensity, higher = more binding, comparable within an allelic series)
binding signal (PRRX1 [18]): 9.18 upbm affinity estimate (log intensity, higher = more binding, comparable within an allelic series)
binding signal (PRRX1 [19]): 8.83 upbm affinity estimate (log intensity, higher = more binding, comparable within an allelic series)
binding signal (NKX2-5 [4]): 8.84 upbm affinity estimate (log intensity, higher = more binding, comparable within an allelic series)

ACCGGTCC
binding signal (NKX2-5 [1]): 8.75 upbm affinity estimate (log intensity, higher = more binding, comparable within an allelic series)
binding signal (HOXA7 [2]): 8.49 upbm affinity estimate (log intensity, higher = more binding, comparable within an allelic series)
binding signal (HOXA7 [3]): 8.3 upbm affinity estimate (log intensity, higher = more binding, comparable within an allelic series)
binding signal (NKX2-5 [4]): 8.88 upbm affinity estimate (log intensity, higher = more binding, comparable within an allelic series)

ACGCCCGG
binding signal (NKX2-5 [1]): 8.77 upbm affinity estimate (log intensity, higher = more binding, comparable within an allelic series)
binding signal (HOXB6 [20]): 8.95 upbm affinity estimate (log intensity, higher = more binding, comparable within an allelic series)
binding signal (NKX2-5 [4]): 8.74 upbm affinity estimate (log intensity, higher = more binding, comparable within an allelic series)
binding signal (HOXB6 [21]): 9.06 upbm affinity estimate (log intensity, higher = more binding, comparable within an allelic series)

ACACCGGG
binding signal (NKX2-5 [1]): 8.93 upbm affinity estimate (log intensity, higher = more binding, comparable within an allelic series)
binding signal (HOXC10 [22]): 10.2 upbm affinity estimate (log intensity, higher = more binding, comparable within an allelic series)
binding signal (HOXC10 [23]): 10 upbm affinity estimate (log intensity, higher = more binding, comparable within an allelic series)
binding signal (NKX2-5 [4]): 8.94 upbm affinity estimate (log intensity, higher = more binding, comparable within an allelic series)

CCGAGGTC
binding signal (NKX2-5 [1]): 8.47 upbm affinity estimate (log intensity, higher = more binding, comparable within an allelic series)
binding signal (HOXA2 [24]): 6.93 upbm affinity estimate (log intensity, higher = more binding, comparable within an allelic series)
binding signal (HOXA2 [25]): 10.2 upbm affinity estimate (log intensity, higher = more binding, comparable within an allelic series)
binding signal (HOXA2 [26]): 10.4 upbm affinity estimate (log intensity, higher = more binding, comparable within an allelic series)
binding signal (HOXA2 [27]): 7.18 upbm affinity estimate (log intensity, higher = more binding, comparable within an allelic series)
binding signal (NKX2-5 [4]): 8.66 upbm affinity estimate (log intensity, higher = more binding, comparable within an allelic series)

CGCACTTA
binding signal (NKX2-5 [1]): 12.6 upbm affinity estimate (log intensity, higher = more binding, comparable within an allelic series)
binding signal (NKX2-6 [13]): 11.8 upbm affinity estimate (log intensity, higher = more binding, comparable within an allelic series)
binding signal (ALX1 [7]): 8.31 upbm affinity estimate (log intensity, higher = more binding, comparable within an allelic series)
binding signal (NKX2-6 [14]): 13.5 upbm affinity estimate (log intensity, higher = more binding, comparable within an allelic series)
binding signal (NKX2-4 [28]): 12.9 upbm affinity estimate (log intensity, higher = more binding, comparable within an allelic series)
binding signal (NKX2-6 [15]): 10.9 upbm affinity estimate (log intensity, higher = more binding, comparable within an allelic series)
binding signal (NKX3-2 [16]): 12.6 upbm affinity estimate (log intensity, higher = more binding, comparable within an allelic series)
binding signal (ALX1 [10]): 8.83 upbm affinity estimate (log intensity, higher = more binding, comparable within an allelic series)
binding signal (NKX2-5 [4]): 12.5 upbm affinity estimate (log intensity, higher = more binding, comparable within an allelic series)
binding signal (NKX3-2 [17]): 12.7 upbm affinity estimate (log intensity, higher = more binding, comparable within an allelic series)

GCGTGCGA
binding signal (NKX2-5 [1]): 8.9 upbm affinity estimate (log intensity, higher = more binding, comparable within an allelic series)
binding signal (ALX4 [29]): 7.96 upbm affinity estimate (log intensity, higher = more binding, comparable within an allelic series)
binding signal (ALX4 [30]): 8.17 upbm affinity estimate (log intensity, higher = more binding, comparable within an allelic series)
binding signal (NKX2-5 [4]): 8.92 upbm affinity estimate (log intensity, higher = more binding, comparable within an allelic series)

CCCCCCGG
binding signal (NKX2-5 [1]): 8.2 upbm affinity estimate (log intensity, higher = more binding, comparable within an allelic series)
binding signal (HOXC10 [22]): 9.81 upbm affinity estimate (log intensity, higher = more binding, comparable within an allelic series)
binding signal (NKX2-6 [13]): 8.56 upbm affinity estimate (log intensity, higher = more binding, comparable within an allelic series)
binding signal (HOXD13 [31]): 8.85 upbm affinity estimate (log intensity, higher = more binding, comparable within an allelic series)
binding signal (HOXD13 [32]): 8.78 upbm affinity estimate (log intensity, higher = more binding, comparable within an allelic series)
binding signal (HOXC10 [23]): 9.82 upbm affinity estimate (log intensity, higher = more binding, comparable within an allelic series)
binding signal (HOXD13 [33]): 8.98 upbm affinity estimate (log intensity, higher = more binding, comparable within an allelic series)
binding signal (NKX2-5 [4]): 8.1 upbm affinity estimate (log intensity, higher = more binding, comparable within an allelic series)

Reference: PMC11006913
